A selection: hits, their analogues and other compounds. The true share with any hit is near 12%.
Sfp PPTase inh = blocks B. subtilis Sfp PPTase activity | Q9F4F7 | Biochemical Sfp PPTase activity, qHTS | Potency, µM, for the others: largest response in the series, negative = inhibition, usual class: inhibitors | 310,000 tested, 3.5% active;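 also: the enzyme is Sfp with the accession as filed and its product quenches rhodamine fluorescence; 0% = enzyme reaction without inhibitor and -100% = no enzyme wells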
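Fluorescence-quenching assay: 15 nM Sfp-PPTase preincubated 15 min at room temperature with compound, then 5 uM rhodamine-CoA and 12.5 uM BHQ-2-labelled YbbR peptide added. Fluorescence (ex 525/em 598 nm) read at start and after 30 min; difference gives rate.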
G9a block = inhibitors of human histone lysine methyltransferase G9a | Potency, µM (doses to about 102 µM), without a hit: at the top dose activity, negative = inhibition, most hits filed as inhibitors | Q96KQ7 | 350,000 tested, 8.8% active | G9a H3K9 monomethylation, AlphaScreen, 2 h; also: % is scaled to controls: 0 for no effect and ±100 for the full control effect; nearly all actives have a fitted effect of over 75% in size
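Signal arises when biotinylated H3K9 peptide, once monomethylated, bridges streptavidin donor and antibody-captured acceptor beads. Enzyme at 20 nM was preincubated 15 min with test compounds; peptide 500 nM and SAM 20 uM then reacted for 2 h.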
L3MBTL1 inh = blocks human L3MBTL1; Q9Y468; AID 485360; AlphaScreen L3MBTL1–H3K9me1 peptide binding; Potency, µM (series often up to 57.1 µM), without a hit: at the highest dose activity, negative = inhibition, usual class: inhibitors; 230,000 tested, 0.66% active; also: % is scaled to controls: 0 for no effect and ±100 for the full control effect; nearly all actives have a fitted effect of over 60% in size
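Displacement of a biotinylated histone H3(1-15) peptide monomethylated at Lys9 (75 nM) from L3MBTL1 (50 nM) was measured by AlphaScreen after a 30 min room-temperature compound incubation; cefsulodin titration served as intraplate control.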
JMJD2A Tudor = inhibitors of human JMJD2A Tudor domain; AlphaScreen JMJD2A-Tudor / H3K4me3 peptide binding; AID 504339; 390,000 tested, 4.4% active; O75164; Potency, µM (highest dose often 114 µM), without a hit: at the top dose activity change, negative = inhibition, most hits filed as inhibitors; also: % is scaled to controls: 0 for no effect and ±100 for the full control effect; nearly all actives have a fitted effect of over 50% in size
Target sequence (O75164 whole entry, looked up, the tested form may be a part): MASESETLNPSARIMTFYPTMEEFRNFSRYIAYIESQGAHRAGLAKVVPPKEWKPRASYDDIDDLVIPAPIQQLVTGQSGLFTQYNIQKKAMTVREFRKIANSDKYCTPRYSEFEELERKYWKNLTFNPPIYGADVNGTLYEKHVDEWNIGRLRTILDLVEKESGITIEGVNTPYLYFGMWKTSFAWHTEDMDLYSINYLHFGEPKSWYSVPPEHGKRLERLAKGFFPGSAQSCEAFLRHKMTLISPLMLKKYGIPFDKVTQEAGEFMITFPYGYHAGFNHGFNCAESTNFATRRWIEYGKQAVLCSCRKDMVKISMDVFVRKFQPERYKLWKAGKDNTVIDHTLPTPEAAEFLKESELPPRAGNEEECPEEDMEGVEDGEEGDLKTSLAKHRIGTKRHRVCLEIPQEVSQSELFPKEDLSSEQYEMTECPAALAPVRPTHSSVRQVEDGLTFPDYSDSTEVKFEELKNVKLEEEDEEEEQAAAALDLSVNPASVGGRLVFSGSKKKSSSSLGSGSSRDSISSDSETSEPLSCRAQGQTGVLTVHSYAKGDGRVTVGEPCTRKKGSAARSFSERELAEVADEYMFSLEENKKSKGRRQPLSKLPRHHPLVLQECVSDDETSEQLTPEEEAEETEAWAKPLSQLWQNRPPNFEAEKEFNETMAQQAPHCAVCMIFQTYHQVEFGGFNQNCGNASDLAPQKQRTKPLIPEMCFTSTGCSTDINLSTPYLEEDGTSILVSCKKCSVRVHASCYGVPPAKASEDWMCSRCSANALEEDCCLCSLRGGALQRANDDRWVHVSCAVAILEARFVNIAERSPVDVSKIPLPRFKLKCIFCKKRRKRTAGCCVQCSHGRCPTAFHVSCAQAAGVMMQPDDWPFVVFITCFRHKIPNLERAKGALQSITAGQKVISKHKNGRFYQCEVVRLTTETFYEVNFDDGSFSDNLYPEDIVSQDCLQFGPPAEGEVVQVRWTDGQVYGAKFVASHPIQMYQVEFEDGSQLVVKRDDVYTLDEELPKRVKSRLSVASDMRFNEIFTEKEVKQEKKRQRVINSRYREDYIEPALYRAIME
BAZ2B inh = blocks human BAZ2B; 360,000 tested, 4.4% active; Q9UIF8; AID 504333; AlphaScreen BAZ2B-H3K14Ac peptide displacement; Potency, µM (series often up to 114 µM), for the others: top-dose activity change, negative = inhibition, actives largely listed as inhibitors; also: % is scaled to controls: 0 for no effect and ±100 for the full control effect; nearly all actives have a fitted effect of over 60% in size
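AlphaScreen displacement of biotin-H3(5-23)K14Ac peptide (50 nM final) from BAZ2B (50 nM final) in PBS pH 7.4, 0.01% Tween-20; complex preformed 30 min RT, then compounds (top 110 uM) 30 min RT, beads 20 min dark.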
HP1b chromo inh = blocks HP1-beta chromodomain binding to methylated histone tails. AID 540317. 390,000 tested, 0.56% active. Potency, µM (top dose mostly 114 µM), for the others: at the highest dose activity change, negative = inhibition, actives largely listed as inhibitors. P83916. AlphaScreen HP1-beta / biotin-H3K9me3 peptide binding; also: nearly all actives have a fitted effect of over 70% in size
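AlphaScreen: HP1-beta (50 nM) preformed 30 min with biotin-H3(1-18)K9me3 peptide (50 nM) in PBS pH 7.4, 0.01% Tween-20. Compound added for 30 min at RT, then streptavidin donor/nickel chelate acceptor beads (10 ug/mL) for 30 min.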
* hit, by the source's call; ? = inconclusive; / = no result shown; ! = not confirmed by another sample; [ ] = dose if it differs, or a comment. Calls follow the shape of the dose curve; as a rule, active = well fitted curve in the direction sought with a large enough effect; inconclusive = small, poorly fitted or top-dose-only effect, or another doubt; inactive = no such curve, though single readings can be large; an effect the other way counts as inactive or inconclusive. Potency is read from the fitted curve at half-maximal effect.

SMILES	Sfp PPTase inh	G9a block	L3MBTL1 inh	JMJD2A Tudor	BAZ2B inh	HP1b chromo inh
CCOc1ccc2[nH]c(=O)c(CN(Cc3ccco3)Cc3nnnn3Cc3ccccc3)cc2c1	2%	?	/	-20%	-27%	22%
CCOC(=O)c1c(NC(C)=O)sc2c(O)c(Br)cc(Br)c12	35µM*	?	-11%	?	?	-45%
O=C1CC(SCc2nc3ccccc3[nH]2)C(=O)N1c1cccc(F)c1 (stereo not drawn)	?	?	-5%[11.4 µM]	-12%	3%	27%
Cc1cc(OI)c(C(C)C)cc1-c1cc(C(C)C)c(OI)cc1C	56µM*	7.9µM*	/	/	/	/
COc1cc2ccc(=O)oc2c(O)c1O	40µM*!	/	/	6.3µM*	/	0%
Cn1ccnc1/C(=N\NC(=O)c1ccccc1)c1cccc([N+](=O)[O-])c1	3%	40µM*	?	-23%	-14%	3%
CC1=CCC(C(C)(C)O)CC1 (stereo not drawn)	?	24%[59 µM]	/	/	/	/
CCOc1ccc(OCC)c(Nc2nc3ccc(Cl)cc3n3cnnc23)c1	/	14%[59 µM]	/	-4%	-2%	22%
O=C(c1ccco1)[C@@H]1[C@@H]2C(=O)N(c3ccc(F)cc3)C(=O)[C@@H]2C2c3ccccc3C=CN21 (stereo partly drawn)	-29%	3.2µM*	0%	/	?	/
[O-][n+]1c2c(c3c4non(O)c4ccc31)CCCC2	-6%	?	/	?	40µM*	-16%
COc1ccc(/C=N/NC(=O)CCn2cnc(-c3ccccc3)c2-c2ccccc2)cc1	-10%	?	-8%	20µM*	25µM*	?
CCN(CC)C(=O)CSc1nnc(-c2ccccc2)n1-c1ccccc1	19%	28µM*	5%	50µM*	5%	60%
CCC(Oc1ccccc1)C(=O)OCC(=O)Nc1sccc1C(N)=O (stereo not drawn)	/	-2%[59 µM]	-4%	-19%	6%	18%
O=C(c1ccc([N+](=O)[O-])cc1)N1CCN(c2cccc3[nH]ccc23)CC1	-3%	50µM*	-8%	-24%	-25%	15%
Cc1ccc(NC(=S)c2nc3ccccc3[nH]2)cc1	12%	54%[0.501 µM]	?	?	10µM*	?
O=C(COc1ccccc1Cl)NCCNC(=O)c1ccccn1	11%	9%	/	-7%	1%	-20%
NC1=NC(S)C2N=CN=C2N1 (stereo not drawn)	56µM*	25µM*	/	/	/	/
CCOC(=O)C1Sc2ccccc2NC1=O (stereo not drawn)	6%	14%	/	-8%	0%	38%
CC1=C(c2ccccc2)C=NNCC1=O	/	/	/	-28%	/	22%[57 µM]
CN1CCN(C(=O)CSc2nc(-c3cccs3)cc(-c3cccs3)c2C#N)CC1	-30%	40µM*	11%	-14%	3%	20%
CCN(CC)c1ccc(/C=N/N2CCN(Cc3cccc4ccccc34)CC2)c(O)c1	16%	3%[2.33 µM]	-8%	7.1µM*	?	?
Cc1cc2oc(=O)cc(CN3CCCCC3C)c2cc1C (stereo not drawn)	-5%	50µM*	/	-13%	1%	-8%
O=C(COC(=O)c1ccc(S(=O)(=O)N2CCCC2)cc1)Nc1cccc(F)c1	/	5µM*	1%	-23%	14%	31%

Source: PubChem BioAssay
